In the supplement of paper PMC11417369:
The full ranking holds about 25,000 sequences; the median of “ln(normalized median fluorescence intensity)” is about 6.7, and the highest 2% start at about 10. What follows is part of a selection rich in the highest values, with near analogues and random picks from the rest.

tested on: PfHDP1 homeodomain (GST-tagged); assay: gcPBM binding intensity (ln(normalized median fluorescence intensity)); higher = stronger DNA binding
How it was run: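 For binding intensity, the highest Masliner-normalised natural-log median intensity across replicate spots of either probe orientation was taken. Protein bound to the array was stained with Alexa488 anti-GST antibody and scanned at 488 nm. The protein, GST-tagged P. falciparum DNA-binding domains from E. coli at about 25 μg on average, had been applied for 1 h to an Agilent 4 × 180k array of primer-extended double-stranded 36-bp intergenic genomic probes and negative controls.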

Compared with “TTTTTTTAATAGTGTGCACACAATATACAGAAAAAA [CACACA_site8399]”, TTTTTAATATATTAGGTGCACAATAATACACTTTAT is lower in “gcPBM binding intensity (ln)” value: 11 for the first, 10.3 for the second.

First: TTTTTAAAAATATACACACACAGATATTATATATAT [CACACA_site786]
Second: ACAGAATACATATACACACATACAAAAAAGTGCATA [CACACA_site987]
The “gcPBM binding intensity (ln)” value of the first is lower: 6.94 for the first, 7.81 for the second.

First: TTATAATAATTTTATGCACACAGAAAAATACAAGGT [CACACA_site9169]
Second: TTTTTTTAACGGTGTGCACACAATATACAGAAAAAA [CACACA_site1415]
The “gcPBM binding intensity (ln)” value of the first is lower: 10.2 for the first, 11.1 for the second.

First: TGTAGTCTGGAGAAAAGTACATAGTATCTGATAACC [XGTACX_site2018]
Second: CCATTTTAAATATGCACACAGATGCACTAACCCATT [CACACA_site1883]
The “gcPBM binding intensity (ln)” value of the first is lower: 6.4 for the first, 9.9 for the second.

First: CCATTTTAAATATGCACACAGATGCACTAACACATT [CACACA_site5099]
Second: TAAATATGCTCACAGATGCACTAACACATTTTTATA [GTGCAC_site9997]
The “gcPBM binding intensity (ln)” value of the first is higher: 10.6 for the first, 10.4 for the second.

Compared with “AACCATTTTAAATATGCACACAGATGCACTAACACA [CACACA_site8565]”, “TGGCACTAAAAAAATAAACACACAGATTTATATAAT [CACACA_site8386]” is lower in “gcPBM binding intensity (ln)” value: 10.5 for the first, 6.51 for the second.

Going from “GCACTAAAAAAATAAACACACAGATTTATATAATAT [CACACA_site1381]” to “TATGTTCCTTTTTGTTGTACTGAAAAATTATGTTCA [XGTACX_site3981]”, the “gcPBM binding intensity (ln)” value rises from 6.5 to 6.61.

Going from “GAAATAATAAATTAAAAATCGTTTATAACATTTAAC [CACACA_negctrl_site425]” to “AAATTCATAAAAATATTTTATAATTATATATAGAAT [TGCATGCA_negctrl_site343]”, the “gcPBM binding intensity (ln)” value rises from 6.21 to 6.34.

Going from “ATAAAATATATATATATAAAAATAAATACATAAATA [GTGCAC_negctrl_site157]” to “ATGCATATGTTTATTGCACACACCAAAAAGAAAACA [CACACA_site403]”, the “gcPBM binding intensity (ln)” value rises from 6.31 to 9.25.

Going from “GCATATGTTTATTGCACACACCAAAAAGAAAACATA [CACACA_site4384]” to “CACAAAAAGAAACACACACACATATATATTTATTAT [CACACA_site3646]”, the “gcPBM binding intensity (ln)” value falls from 10.5 to 6.73.

Compared with “ACTATATTTCATAACAGTACATATTCCTGAAACATC [XGTACX_site4924]”, “ATAATATAAATACAAACACACAATTGTGTCCACATT [CACACA_site6920]” is higher in “gcPBM binding intensity (ln)” value: 6.43 for the first, 6.79 for the second.

Going from “AGTATATACACGTGCGTGCACAGATATTCTTTTTTT [GTGCAC_site9398]” to “AATACTAAAAAGTGTACACATACATAAAAAATTGCA [CACACA_site5620]”, the “gcPBM binding intensity (ln)” value falls from 9.58 to 7.24.

Going from “GTACACTAATTATGTGCACACAAATTAAAGGTCTAC [CACACA_site146]” to TTTATATTTAAAAGGATGCACTACAAATTCTAAATA, the “gcPBM binding intensity (ln)” value falls from 11 to 7.36.

First: CCACTAATTATGTGCACACAAATTAAAGGTCTACAA [CACACA_site4259]
Second: TCTTTATGTAAGGTCTTCCACAAAAAAATTAAAAAA [TGCATGCA_negctrl_site229]
The “gcPBM binding intensity (ln)” value of the first is higher: 11.4 for the first, 6.21 for the second.

First: GATTTATACAAATATGTACACACTAATTATATATTA [CACACA_site8045]
Second: AATTAATGGCTAAAGGTGCACAATATATATATTACA
The “gcPBM binding intensity (ln)” value of the first is lower: 6.9 for the first, 9.84 for the second.

Compared with “ACGCTAATTATGTGCACACAAATTAAAGGTCTACAA [CACACA_site147]”, “ATATTCTAAATAAAGGGTACACAAAAATAATTAAAG [XGTACX_site5529]” is lower in “gcPBM binding intensity (ln)” value: 11.4 for the first, 6.9 for the second.

Compared with “TGTTAATAAAGGTGTACACAAAATAAAAAAAATTAT [CACACA_site4288]”, “TTTTTCTTTCTCTATTGTACACATGGAAACACATAA [XGTACX_site4601]” is higher in “gcPBM binding intensity (ln)” value: 7.2 for the first, 7.56 for the second.

Compared with “AAAAAAAAAAGAAACACACACATATATATATATAAT [CACACA_site5052]”, “AATACAAACCAAAAAGTAAATACATCAACATGATCA [CACACA_negctrl_site140]” is lower in “gcPBM binding intensity (ln)” value: 6.7 for the first, 6.26 for the second.

First: CTATATATTTTTCATTGTACACAAATTAAAGAAAAA [XGTACX_site8385]
Second: GTTGCACAATGTTACACACACAATATATATCGTTAA [CACACA_site1275]
The “gcPBM binding intensity (ln)” value of the first is lower: 6.61 for the first, 9.41 for the second.

Going from “ATGTTGCACAATGTTACACACACAATATATATCGTT [CACACA_site4833]” to “GTTGCACAATGTTACACACACAATATAGATCGTTAA [CACACA_site6717]”, the “gcPBM binding intensity (ln)” value falls from 10.7 to 9.91.

First: ATATAATTACATTGATGTACACGAAATGATTAACAT [XGTACX_site5183]
Second: TATTCAGGTCCAATGGTGCAATATATTTTTGTAATA [GTGCAC_site9607]
The “gcPBM binding intensity (ln)” value of the first is lower: 6.43 for the first, 10.6 for the second.

Compared with ATTCATTTACCAATGGTGCAATATATTTTTATAATG, TATTCATATTTAAAGGTGCAATATTTATTTTGTACA is lower in “gcPBM binding intensity (ln)” value: 10.3 for the first, 9.16 for the second.

First: ATTAGTATATTTCTCTGTACTTACATTAAAATATAA [XGTACX_site2217]
Second: TTACACATGTATTTGGTGCATGTTGTTAACAAAATA
The “gcPBM binding intensity (ln)” value of the first is lower: 6.41 for the first, 9.83 for the second.

Going from “ATTTATTTATACAAAGTGCAATATTTTGTTAAAGTC [GTGCAC_site9618]” to TTTTTTGTTAAGTTGGTGCAAACAATAGTTATTGAC, the “gcPBM binding intensity (ln)” value rises from 8.15 to 10.7.

First: TTTATTTTAACTTGTTCACACATTTGAATAAATAAA [CACACA_site5064]
Second: ATAATATATTATTATAGTACTTTATTTTATTTTATG [XGTACX_site2387]
The “gcPBM binding intensity (ln)” value of the first is lower: 6.3 for the first, 6.65 for the second.

Going from “TTTTTAAAATTTTTAAAAATATTATGTTAAATATAT [CACACA_negctrl_site415]” to “TTGTACATCTTTTGCACACGTAATGTTATTATAATA [CACACA_site1258]”, the “gcPBM binding intensity (ln)” value rises from 6.29 to 10.7.

First: TTGTACATCTTTTGCACACGTAATGTTATTAAAATA [CACACA_site4827]
Second: GAACACTAATAATGTTGTACACGTAATTATATATTT [XGTACX_site777]
The “gcPBM binding intensity (ln)” value of the first is higher: 10.7 for the first, 6.53 for the second.

Compared with “TTTTGTACATCTTTTGCACACGTAATGTTATTATAA [CACACA_site1259]”, “CTTTTTTTTTGATGTTGTACATATATATTATATAAT [XGTACX_site1321]” is lower in “gcPBM binding intensity (ln)” value: 10.6 for the first, 6.9 for the second.

Compared with “TTATTATAAATGTTTTGTACGTACATCCGAAAATAA [XGTACX_site2175]”, “AAATAATAAAAAAAATGTACACGTAAATATTATATT [XGTACX_site8125]” is higher in “gcPBM binding intensity (ln)” value: 6.57 for the first, 6.99 for the second.

Compared with “TTTTTTTTTTTTTTGTGTACATATAATGCACATTAT [XGTACX_site6505]”, “ATTATGTTATTATTTTGTACACATAAATAATACGTT [XGTACX_site816]” is lower in “gcPBM binding intensity (ln)” value: 10.1 for the first, 6.61 for the second.
